Assay results as given in the supplement of paper PMC10849652.
The full data set covers some 8,800 targets. This sample favours those with a hit. About 0.5% of all pairs of compound and target were hits. Unmarked numbers belong to inactive results.

Key:
Assay in all cases: log2 fold change, soluble protein after heating vs DMSO (PISA); higher = thermal stabilisation; K562 lysate, 10 uM; active = over 0.2 and 3.5 SD of the protein, either way, in both replicates (recomputed)
[1] = compound: NCC(=O)Nc1ccc(-n2nc(C(F)(F)F)cc2-c2ccc3c(ccc4ccccc43)c2)cc1
How it was run: (§1)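 Following dounce homogenisation of K562 pellets in PBS pH 7.4 with 1 mM MgCl2, crude extract at 1 mg/mL protein was incubated for 30 min with 10 μM compound. Aliquots were then heated for 3 min over 48°C-58°C and pooled, NP-40 was added to 0.5% at 4°C, and soluble protein was recovered as the supernatant at 21,000xg for 90 min. Channel-sum-equalised TMTpro 16plex LC-MS/MS quantified this protein. Each value, from duplicates, is a log-two fold change in thermal stability relative to solvent controls.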

[2] = compound: O=C(CCCCCCC(=O)Nc1ccccc1)NO [vorinostat]
How it was run: as §1

[3] = compound: O=C(O)c1ccc2c(c1)nc(Nc1cccc(Cl)c1)c1ccncc12 [silmitasertib]
How it was run: as §1

[4] = compound: O=C1NC(=O)C(c2cnc3ccccn23)=C1c1cn2c3c(cc(F)cc13)CN(C(=O)N1CCCCC1)CC2
How it was run: as §1

[5] = compound: c1cn2cc(-c3ccc4cn[nH]c4c3)nc(Nc3ccc(N4CCOCC4)cc3)c2n1 [entospletinib]
How it was run: as §1

KLC2 (UniProt Q9H0B6)
log2 fold change [1]: 0.01 | log2 fold change [2]: -0.348 (active) | log2 fold change [3]: -0.005 | log2 fold change [4]: -0.061 | log2 fold change [5]: 0.034

LIG4 (UniProt P49917)
log2 fold change [1]: -0.041 | log2 fold change [2]: -0.368 | log2 fold change [3]: 0.107 | log2 fold change [4]: -0.039 | log2 fold change [5]: 0.062

KLC1 isoform 6 (UniProt Q07866)
log2 fold change [1]: 0.024 | log2 fold change [2]: -0.231 (active) | log2 fold change [3]: -0.004 | log2 fold change [4]: -0.034 | log2 fold change [5]: 0.013

MIPEP (UniProt Q99797)
log2 fold change [1]: 0.005 | log2 fold change [2]: -0.043 | log2 fold change [3]: 0.007 | log2 fold change [4]: -0.021 | log2 fold change [5]: -0.028

METTL2A (UniProt Q96IZ6)
log2 fold change [1]: 0.033 | log2 fold change [2]: -0.28 (active) | log2 fold change [3]: -0.005 | log2 fold change [4]: 0.058 | log2 fold change [5]: -0.003

LSM11 (UniProt P83369)
log2 fold change [1]: 0.233 | log2 fold change [2]: -0.027 | log2 fold change [3]: 0.194 | log2 fold change [4]: 0.014 | log2 fold change [5]: -0.02

MAP2K7 isoform 4 (UniProt O14733)
log2 fold change [1]: 0.009 | log2 fold change [2]: -1.09 (active) | log2 fold change [3]: 0.167 | log2 fold change [4]: -0.051 | log2 fold change [5]: -0.047

MAP2K3 isoform 3 (UniProt P46734)
Chain of UniProt P46734 (P46734 whole entry, looked up): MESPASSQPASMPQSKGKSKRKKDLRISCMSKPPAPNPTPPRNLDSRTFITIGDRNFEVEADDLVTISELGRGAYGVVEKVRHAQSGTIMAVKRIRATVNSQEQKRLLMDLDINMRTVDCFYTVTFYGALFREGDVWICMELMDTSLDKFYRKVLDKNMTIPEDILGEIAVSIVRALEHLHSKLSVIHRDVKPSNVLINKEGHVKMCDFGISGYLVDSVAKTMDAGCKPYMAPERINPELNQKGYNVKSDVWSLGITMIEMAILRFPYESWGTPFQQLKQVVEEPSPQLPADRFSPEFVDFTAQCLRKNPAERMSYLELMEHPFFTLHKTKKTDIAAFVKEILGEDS
log2 fold change [1]: -0.033 | log2 fold change [2]: -0.577 (active) | log2 fold change [3]: 0.149 | log2 fold change [4]: 0.025 | log2 fold change [5]: 0.072

MCMBP isoform 2 (UniProt Q9BTE3)
log2 fold change [1]: -0.153 | log2 fold change [2]: -0.413 | log2 fold change [3]: -0.092 | log2 fold change [4]: 0.064 | log2 fold change [5]: -0.654

MFF isoform 2 (UniProt Q9GZY8)
log2 fold change [1]: 0.003 | log2 fold change [2]: 0.17 | log2 fold change [3]: -0.048 | log2 fold change [4]: 0.029 | log2 fold change [5]: -0.055

KIF21A isoform 5 (UniProt Q7Z4S6)
log2 fold change [1]: 0.005 | log2 fold change [2]: -0.239 (active) | log2 fold change [3]: -0.004 | log2 fold change [4]: 0.007 | log2 fold change [5]: -0.058

MOSPD2 (UniProt Q8NHP6)
log2 fold change [1]: -0.364 (active) | log2 fold change [2]: 0.039 | log2 fold change [3]: 0.071 | log2 fold change [4]: -0.02 | log2 fold change [5]: -0.074

LARS (UniProt Q9P2J5)
log2 fold change [1]: -0.021 | log2 fold change [2]: -0.399 (active) | log2 fold change [3]: 0.052 | log2 fold change [4]: -0.003 | log2 fold change [5]: 0.012

LARP4B (UniProt Q92615)
Chain of UniProt Q92615 (Q92615 whole entry, looked up): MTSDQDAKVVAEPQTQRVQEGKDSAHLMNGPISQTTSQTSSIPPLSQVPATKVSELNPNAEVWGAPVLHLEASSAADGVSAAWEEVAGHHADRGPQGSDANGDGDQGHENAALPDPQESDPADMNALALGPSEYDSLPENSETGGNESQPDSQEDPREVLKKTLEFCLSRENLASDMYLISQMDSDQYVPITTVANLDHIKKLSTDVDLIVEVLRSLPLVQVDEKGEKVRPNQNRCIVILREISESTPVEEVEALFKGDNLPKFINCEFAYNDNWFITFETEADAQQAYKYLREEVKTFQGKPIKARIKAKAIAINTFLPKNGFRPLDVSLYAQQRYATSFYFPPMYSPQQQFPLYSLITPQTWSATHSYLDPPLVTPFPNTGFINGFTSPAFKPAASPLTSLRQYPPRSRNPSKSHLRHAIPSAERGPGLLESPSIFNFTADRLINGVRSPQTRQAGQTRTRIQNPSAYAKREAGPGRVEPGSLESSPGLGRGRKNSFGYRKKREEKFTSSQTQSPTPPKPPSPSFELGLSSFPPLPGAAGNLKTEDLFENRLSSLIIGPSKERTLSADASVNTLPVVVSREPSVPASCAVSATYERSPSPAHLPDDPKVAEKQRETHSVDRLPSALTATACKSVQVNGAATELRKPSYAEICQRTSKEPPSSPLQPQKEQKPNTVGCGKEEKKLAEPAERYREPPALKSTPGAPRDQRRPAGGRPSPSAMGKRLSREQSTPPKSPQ
log2 fold change [1]: 0.019 | log2 fold change [2]: -0.306 (active) | log2 fold change [3]: 0.032 | log2 fold change [4]: -0.028 | log2 fold change [5]: -0.011

MARK3 (UniProt P27448)
log2 fold change [1]: -0.035 | log2 fold change [2]: -0.069 | log2 fold change [3]: 0.445 (active) | log2 fold change [4]: 0.035 | log2 fold change [5]: 0.036

MAP2K5 (UniProt Q13163)
log2 fold change [1]: -0.111 | log2 fold change [2]: -0.293 | log2 fold change [3]: -0.123 | log2 fold change [4]: 0.023 | log2 fold change [5]: 0.065

KIF2C (UniProt Q99661)
Chain of UniProt Q99661 (Q99661 whole entry, looked up): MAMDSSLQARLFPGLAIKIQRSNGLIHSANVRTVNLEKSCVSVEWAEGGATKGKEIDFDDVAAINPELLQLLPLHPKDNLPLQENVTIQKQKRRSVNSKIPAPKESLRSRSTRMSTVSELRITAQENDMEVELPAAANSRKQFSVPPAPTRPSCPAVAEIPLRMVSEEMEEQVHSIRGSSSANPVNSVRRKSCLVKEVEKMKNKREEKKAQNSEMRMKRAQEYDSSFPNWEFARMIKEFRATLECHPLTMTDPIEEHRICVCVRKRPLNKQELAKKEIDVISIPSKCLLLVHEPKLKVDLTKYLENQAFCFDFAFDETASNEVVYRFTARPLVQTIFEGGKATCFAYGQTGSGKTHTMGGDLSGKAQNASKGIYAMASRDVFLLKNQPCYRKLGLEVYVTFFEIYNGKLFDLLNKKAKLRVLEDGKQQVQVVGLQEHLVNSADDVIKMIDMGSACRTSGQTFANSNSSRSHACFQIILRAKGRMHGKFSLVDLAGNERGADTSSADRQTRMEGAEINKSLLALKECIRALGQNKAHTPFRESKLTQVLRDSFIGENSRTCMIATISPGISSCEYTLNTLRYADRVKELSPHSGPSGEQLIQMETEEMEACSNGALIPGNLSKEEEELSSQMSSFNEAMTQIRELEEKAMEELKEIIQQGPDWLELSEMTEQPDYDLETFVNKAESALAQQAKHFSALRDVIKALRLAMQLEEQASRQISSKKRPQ
log2 fold change [1]: 0.003 | log2 fold change [2]: -0.464 (active) | log2 fold change [3]: 0.028 | log2 fold change [4]: 0.012 | log2 fold change [5]: 0.024

LGALS3BP (UniProt Q08380)
log2 fold change [1]: 0.153 | log2 fold change [2]: 0.176 | log2 fold change [3]: -0.121 | log2 fold change [4]: 0.113 | log2 fold change [5]: -0.129

MRPL28 (UniProt Q13084)
log2 fold change [1]: 0.002 | log2 fold change [2]: -0.037 | log2 fold change [3]: 0.022 | log2 fold change [4]: 0.044 | log2 fold change [5]: 0.129

MRPL46 (UniProt Q9H2W6)
log2 fold change [1]: 0.021 | log2 fold change [2]: -0.21 | log2 fold change [3]: 0.155 | log2 fold change [4]: 0.036 | log2 fold change [5]: -0.049

MOCS3 (UniProt O95396)
log2 fold change [1]: 0.062 | log2 fold change [2]: -0.458 (active) | log2 fold change [3]: -0.012 | log2 fold change [4]: 0.053 | log2 fold change [5]: 0.035

LETM1 (UniProt O95202)
log2 fold change [1]: -0.041 | log2 fold change [2]: 0.084 | log2 fold change [3]: -0.021 | log2 fold change [4]: -0.006 | log2 fold change [5]: 0.009

MAP2K4 isoform 2 (UniProt P45985)
log2 fold change [1]: -0.119 | log2 fold change [2]: -0.216 | log2 fold change [3]: 0.023 | log2 fold change [4]: 0.013 | log2 fold change [5]: 0.028

LIMK2 isoform 3 (UniProt P53671)
log2 fold change [1]: -0.011 | log2 fold change [2]: -0.21 | log2 fold change [3]: 0.114 | log2 fold change [4]: 0.021 | log2 fold change [5]: -0.055

LAS1L (UniProt Q9Y4W2)
log2 fold change [1]: -0.008 | log2 fold change [2]: -0.397 (active) | log2 fold change [3]: 0.01 | log2 fold change [4]: -0.018 | log2 fold change [5]: -0.075

MED17 (UniProt Q9NVC6)
log2 fold change [1]: -0.051 | log2 fold change [2]: -0.392 (active) | log2 fold change [3]: -0.008 | log2 fold change [4]: -0.006 | log2 fold change [5]: 0.083

KIF4A (UniProt O95239)
Chain of UniProt O95239 (O95239 whole entry, looked up): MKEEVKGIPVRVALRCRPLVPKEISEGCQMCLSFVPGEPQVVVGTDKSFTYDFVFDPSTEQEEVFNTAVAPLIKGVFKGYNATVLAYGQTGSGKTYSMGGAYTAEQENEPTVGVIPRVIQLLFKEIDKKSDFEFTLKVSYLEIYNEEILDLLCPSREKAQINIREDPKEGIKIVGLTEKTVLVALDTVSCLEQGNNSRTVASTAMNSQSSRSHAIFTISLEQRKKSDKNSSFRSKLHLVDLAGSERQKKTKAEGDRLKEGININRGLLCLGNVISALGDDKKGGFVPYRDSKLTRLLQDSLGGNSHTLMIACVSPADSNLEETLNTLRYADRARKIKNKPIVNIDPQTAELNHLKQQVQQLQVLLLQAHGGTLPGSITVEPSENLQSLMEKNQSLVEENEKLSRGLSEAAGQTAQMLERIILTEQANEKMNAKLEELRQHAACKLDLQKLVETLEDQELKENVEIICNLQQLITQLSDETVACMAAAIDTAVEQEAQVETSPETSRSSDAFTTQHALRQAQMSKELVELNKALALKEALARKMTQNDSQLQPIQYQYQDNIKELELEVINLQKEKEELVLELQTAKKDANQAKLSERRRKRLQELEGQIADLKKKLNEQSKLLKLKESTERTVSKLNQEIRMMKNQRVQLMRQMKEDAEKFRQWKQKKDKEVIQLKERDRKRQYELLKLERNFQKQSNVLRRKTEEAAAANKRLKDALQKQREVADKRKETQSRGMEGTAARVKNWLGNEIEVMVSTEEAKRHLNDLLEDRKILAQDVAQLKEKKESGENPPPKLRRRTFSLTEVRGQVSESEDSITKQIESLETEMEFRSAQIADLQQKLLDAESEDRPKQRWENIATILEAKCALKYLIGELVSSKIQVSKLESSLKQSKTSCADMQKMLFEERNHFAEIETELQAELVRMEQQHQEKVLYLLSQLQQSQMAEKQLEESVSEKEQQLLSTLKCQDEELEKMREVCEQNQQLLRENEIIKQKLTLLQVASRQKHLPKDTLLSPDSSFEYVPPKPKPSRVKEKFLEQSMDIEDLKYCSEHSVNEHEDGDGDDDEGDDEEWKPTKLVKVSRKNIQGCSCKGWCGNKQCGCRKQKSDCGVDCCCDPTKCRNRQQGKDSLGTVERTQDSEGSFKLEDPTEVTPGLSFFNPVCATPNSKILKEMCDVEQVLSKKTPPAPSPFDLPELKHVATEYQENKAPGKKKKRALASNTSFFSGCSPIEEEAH
log2 fold change [1]: -0.017 | log2 fold change [2]: -0.445 (active) | log2 fold change [3]: 0.017 | log2 fold change [4]: 0.013 | log2 fold change [5]: 0.001

MIF (UniProt P14174)
Chain of UniProt P14174 (P14174 whole entry, looked up): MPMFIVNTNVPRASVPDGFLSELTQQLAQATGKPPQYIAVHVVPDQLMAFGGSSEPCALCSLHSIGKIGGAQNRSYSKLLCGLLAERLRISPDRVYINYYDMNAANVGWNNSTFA
log2 fold change [1]: 0.048 | log2 fold change [2]: -0.055 | log2 fold change [3]: 0.065 | log2 fold change [4]: -0.009 | log2 fold change [5]: 0.064

LARS2 (UniProt Q15031)
Chain of UniProt Q15031 (Q15031 whole entry, looked up): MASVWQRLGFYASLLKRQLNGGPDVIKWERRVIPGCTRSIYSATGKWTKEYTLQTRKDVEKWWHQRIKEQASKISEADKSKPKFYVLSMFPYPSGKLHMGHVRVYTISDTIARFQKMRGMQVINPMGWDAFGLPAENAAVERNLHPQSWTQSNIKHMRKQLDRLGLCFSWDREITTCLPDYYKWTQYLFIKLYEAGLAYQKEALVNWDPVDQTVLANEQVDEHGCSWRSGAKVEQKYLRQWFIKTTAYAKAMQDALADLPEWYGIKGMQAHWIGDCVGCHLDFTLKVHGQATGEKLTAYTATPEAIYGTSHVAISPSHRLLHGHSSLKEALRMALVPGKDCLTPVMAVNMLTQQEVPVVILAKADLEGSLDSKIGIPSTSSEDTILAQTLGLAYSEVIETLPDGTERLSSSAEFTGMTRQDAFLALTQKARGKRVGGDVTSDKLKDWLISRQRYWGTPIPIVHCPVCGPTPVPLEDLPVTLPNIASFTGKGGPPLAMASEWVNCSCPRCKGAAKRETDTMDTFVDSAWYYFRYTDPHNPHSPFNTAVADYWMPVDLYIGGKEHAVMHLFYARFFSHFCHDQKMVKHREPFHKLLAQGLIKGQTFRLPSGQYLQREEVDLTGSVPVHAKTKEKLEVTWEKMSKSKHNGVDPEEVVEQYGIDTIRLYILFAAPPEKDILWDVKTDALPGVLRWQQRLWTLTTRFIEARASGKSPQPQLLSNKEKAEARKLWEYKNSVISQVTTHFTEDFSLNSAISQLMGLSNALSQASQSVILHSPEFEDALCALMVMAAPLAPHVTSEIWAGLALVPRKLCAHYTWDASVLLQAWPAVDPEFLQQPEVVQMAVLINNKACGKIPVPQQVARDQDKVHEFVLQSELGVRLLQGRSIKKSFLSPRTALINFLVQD
log2 fold change [1]: -0.062 | log2 fold change [2]: -0.229 | log2 fold change [3]: 0.054 | log2 fold change [4]: -0.083 | log2 fold change [5]: 0.036

MACO1 (UniProt Q8N5G2)
Chain of UniProt Q8N5G2 (Q8N5G2 whole entry, looked up): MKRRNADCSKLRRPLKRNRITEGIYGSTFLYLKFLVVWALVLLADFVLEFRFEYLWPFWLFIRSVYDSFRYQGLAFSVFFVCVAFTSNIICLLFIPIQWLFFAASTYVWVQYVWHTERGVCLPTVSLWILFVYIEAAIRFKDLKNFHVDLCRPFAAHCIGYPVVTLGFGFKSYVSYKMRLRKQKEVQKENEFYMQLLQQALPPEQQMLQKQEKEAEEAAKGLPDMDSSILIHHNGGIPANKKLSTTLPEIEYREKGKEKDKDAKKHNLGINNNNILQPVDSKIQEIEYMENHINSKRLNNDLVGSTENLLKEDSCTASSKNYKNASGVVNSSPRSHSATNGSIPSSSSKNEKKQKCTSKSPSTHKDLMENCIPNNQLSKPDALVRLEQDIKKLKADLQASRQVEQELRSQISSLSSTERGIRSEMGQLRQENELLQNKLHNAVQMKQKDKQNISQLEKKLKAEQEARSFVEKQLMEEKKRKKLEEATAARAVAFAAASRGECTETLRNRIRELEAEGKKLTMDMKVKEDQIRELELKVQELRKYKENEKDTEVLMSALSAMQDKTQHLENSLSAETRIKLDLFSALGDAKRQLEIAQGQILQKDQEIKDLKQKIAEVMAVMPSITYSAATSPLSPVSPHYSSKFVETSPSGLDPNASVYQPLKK
log2 fold change [1]: 0.081 | log2 fold change [2]: 0.028 | log2 fold change [3]: -0.003 | log2 fold change [4]: -0.003 | log2 fold change [5]: 0.005

LPCAT1 (UniProt Q8NF37)
log2 fold change [1]: -0.011 | log2 fold change [2]: 0.027 | log2 fold change [3]: -0.076 | log2 fold change [4]: -0.026 | log2 fold change [5]: -0.057

MLLT11 (UniProt Q13015)
log2 fold change [1]: 0.08 | log2 fold change [2]: 0.104 | log2 fold change [3]: -0.203 | log2 fold change [4]: -0.016 | log2 fold change [5]: 0.034

MORC3 (UniProt Q14149)
log2 fold change [1]: 0.008 | log2 fold change [2]: -0.303 (active) | log2 fold change [3]: -0.01 | log2 fold change [4]: 0.005 | log2 fold change [5]: 0.009

MMS22L (UniProt Q6ZRQ5)
log2 fold change [1]: 0.022 | log2 fold change [2]: -0.508 (active) | log2 fold change [3]: 0.016 | log2 fold change [4]: 0.138 | log2 fold change [5]: 0.069

LRCH3 (UniProt Q96II8)
log2 fold change [1]: 0.053 | log2 fold change [2]: -0.535 (active) | log2 fold change [3]: 0.048 | log2 fold change [4]: -0.03 | log2 fold change [5]: -0.009

MIF4GD isoform 3 (UniProt A9UHW6)
log2 fold change [1]: 0.008 | log2 fold change [2]: -0.232 (active) | log2 fold change [3]: 0.018 | log2 fold change [4]: -0.012 | log2 fold change [5]: -0.032

KLC4 isoform 3 (UniProt Q9NSK0)
log2 fold change [1]: 0.01 | log2 fold change [2]: -0.557 (active) | log2 fold change [3]: 0.009 | log2 fold change [4]: -0.041 | log2 fold change [5]: -0.006

MAP11 (UniProt Q8WVR3)
log2 fold change [1]: -0.017 | log2 fold change [2]: -0.488 (active) | log2 fold change [3]: -0.015 | log2 fold change [4]: 0.056 | log2 fold change [5]: -0.131

KLHL36 (UniProt Q8N4N3)
log2 fold change [1]: 0.059 | log2 fold change [2]: -0.161 | log2 fold change [3]: 0.082 | log2 fold change [4]: -0.037 | log2 fold change [5]: -0.006

LZTS1 (UniProt Q9Y250)
log2 fold change [1]: 0.04 | log2 fold change [2]: 0.101 | log2 fold change [3]: -0.143 | log2 fold change [4]: 0.121 | log2 fold change [5]: 0.07

LDAH isoform 2 (UniProt Q9H6V9)
Chain of UniProt Q9H6V9 (Q9H6V9 whole entry, looked up): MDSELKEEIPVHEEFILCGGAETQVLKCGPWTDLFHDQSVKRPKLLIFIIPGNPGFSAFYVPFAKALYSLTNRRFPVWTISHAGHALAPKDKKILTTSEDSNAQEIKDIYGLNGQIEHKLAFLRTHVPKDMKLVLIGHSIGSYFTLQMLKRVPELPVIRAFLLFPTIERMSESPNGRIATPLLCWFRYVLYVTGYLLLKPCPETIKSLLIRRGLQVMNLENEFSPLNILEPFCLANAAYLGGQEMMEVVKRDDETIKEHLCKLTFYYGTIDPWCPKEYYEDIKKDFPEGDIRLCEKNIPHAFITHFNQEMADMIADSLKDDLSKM
log2 fold change [1]: -0.017 | log2 fold change [2]: -0.13 | log2 fold change [3]: 0.064 | log2 fold change [4]: 0.033 | log2 fold change [5]: -0.029
